Results on 15 compounds are retold here after PubChem BioAssay.

The structures appear in SMILES notation. Active and inactive are the calls of the source. Unless noted, the rule behind the calls is not given here.

In assay [1] the test system is Wnt5a (protein binding on small-molecule microarray). The assay is described as follows: small molecules binding Wnt5a protein – biophysical, small-molecule microarray, 635/667 nm fluorescence, primary screen (AID 1142).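 Note: fluorescence read at 667 nm with signal to noise per printed feature.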 The conditions noted are these: 635 nm fluorescence, higher = more signal.
Assay [2] is described as follows: ATP-based viability of Huh7 replicon cells – cell-based, CellTiter-Glo luminescence, basal, 48 h, cytotoxicity control for HCV replication inhibitor project, primary screen (AID 1143).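 Note: Huh7 hepatoma cells carrying a hepatitis C replication reporter with no stimulus; test concentration not given here.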 The conditions noted are these: higher = more signal, called active from +8 up or from −8 down.
Assay [3] in a line: Pseudomonas biofilm growth suppression – PAO1 strain, BacTiter-Glo luminescence, LB-PBS, primary screen (AID 1144). The conditions noted are these: P. aeruginosa PAO1 biofilm, 12 h, higher = more signal.
A short description of assay [4]: basal CRE-LacZ reporter activity in PC12 – cell-based, unstimulated, primary screen (AID 1145). As to conditions: no forskolin, luminescence, 4.5 h, higher = more signal, called active from +8 up or from −8 down.
Assay [5] is described as follows: forskolin-driven CRE-LacZ activity in PC12 – cell-based, CRE-LacZ reporter, forskolin-stimulated, primary screen (AID 1146).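 Note: PC12 cells with 6xCRE LacZ reporter stimulated by forskolin 10 µM; beta-galactosidase reporter signal reflecting CREB driven transcription.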 The conditions noted are these: luminescence, 4.5 h, higher = more signal, called active from +8 up or from −8 down.
In assay [6] the target is Streptavidin (Streptomyces avidinii) (UniProt P22629). The assay is described as follows: compounds binding control protein streptavidin – biophysical, small-molecule microarray, 635/667 nm fluorescence, artefact control for SMM compound annotation, primary screen (AID 1147).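 Note: signal reflects streptavidin binding to arrayed compounds as a control protein.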 As to conditions: higher = more signal.
Sequence of Streptavidin (Streptomyces avidinii) (P22629 whole entry, looked up): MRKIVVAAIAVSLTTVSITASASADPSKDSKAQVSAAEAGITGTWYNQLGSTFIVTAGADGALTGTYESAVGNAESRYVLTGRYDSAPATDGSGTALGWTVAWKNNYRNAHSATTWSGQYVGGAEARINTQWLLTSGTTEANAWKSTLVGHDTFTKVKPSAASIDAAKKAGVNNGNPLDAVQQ
Assay [7] is described as follows: probe aInhba binding on compound microarray – biochemical, small-molecule microarray, 635/667 nm fluorescence, primary screen (AID 1148).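 Note: score merges 667nm spot fluorescence with signal-to-noise for antibody binding to printed compounds.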 The conditions noted are these: higher = more signal.
In assay [8] the target is Torsin-1A (Homo sapiens) (UniProt O14656). The assay can be described thus: TOR1A wild-type binding on microarray – cell lysate, small-molecule microarray, lysate, 635/667 nm, primary screen (AID 1149). As to conditions: COS7 hTOR1A-WT lysate, 635 nm fluorescence, higher = more signal.
Sequence of Torsin-1A (Homo sapiens) (O14656 whole entry, looked up): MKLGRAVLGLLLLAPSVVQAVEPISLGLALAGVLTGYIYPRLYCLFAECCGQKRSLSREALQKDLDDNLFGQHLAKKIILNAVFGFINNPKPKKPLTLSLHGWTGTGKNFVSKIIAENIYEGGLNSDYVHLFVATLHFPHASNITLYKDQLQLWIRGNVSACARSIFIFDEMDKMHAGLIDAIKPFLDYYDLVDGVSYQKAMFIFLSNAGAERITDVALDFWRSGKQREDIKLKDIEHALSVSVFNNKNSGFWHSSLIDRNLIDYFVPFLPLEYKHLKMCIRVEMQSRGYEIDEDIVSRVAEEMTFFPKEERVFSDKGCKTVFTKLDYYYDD
Assay [9] shares this target. The assay is described as follows: torsin A mutant lysate binding on microarrays – cell lysate, small-molecule microarray, COS7 lysate, 635/667 nm fluorescence, primary screen (AID 1150).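 Note: score pools 667 nm emission and signal to noise measuring lysate protein binding.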 As to conditions: COS7 hTOR1A mutant lysate, 635 nm fluorescence, higher = more signal.
Assay [10] deals with Sonic hedgehog protein (Shh). The assay can be described thus: Sonic hedgehog microarray binding compounds – biochemical, small-molecule microarray, 635/667 nm fluorescence, primary screen (AID 1151).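 Note: Shh protein binding to compounds spotted on small-molecule microarray slides; score combines spot fluorescence intensity with signal-to-noise across triplicate slides.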 The conditions noted are these: 635 nm fluorescence, higher = more signal.

On to `CCOC(=O)[C@H](Cc1ccccc1)NC(=O)OC1CC(CCC2CC(CC)=NO2)OC2(CCCC(COC(=O)NCCC(C)C)O2)C1` (stereo not given in full), for which the composite z-score is 0.0453 in [1]; 0.851 in [6]; -0.154 in assay [7]; -0.182 in [8]; 0.225 in [9]; 0.135 in assay [10]. For the same compound, the z-score in [2] is -0.24 (inactive); in assay [3], 0.636 (inactive); in assay [4], 0.105 (inactive); in assay [5], 0.703 (inactive).
On to `O=C1CCCC=C1C(O)CCOC(c1ccccc1)(c1ccccc1)c1ccccc1` (stereo not given), for which the composite z-score in assay [1] is -0.263; in [6], -0.328; in assay [7], -0.128; in [8] it was -0.981; in assay [9] it was -0.0854; in assay [10] it was 0.489. Also, the z-score was -1.32 (inactive) in assay [2], 1.33 (inactive) in [3], -0.344 (inactive) in assay [4] and 1.57 (inactive) in [5].
Turning to `CCOC(=O)[C@H](CC(C)C)NC(=O)CCC1CC(OC(=O)NCc2cccc3ccccc23)CC2(CCCC(COC(=O)NCCCN3CCCC3=O)O2)O1` (stereo not given in full), the composite z-score in [1] is -0.144; in [6], 0.286; in assay [7] it was -0.128; in [8] it was 0.316; in [9], 0.299; in assay [10], 0.956. In addition, the z-score in [2] is -0.961 (inactive); in assay [3] it was -0.908 (inactive); in assay [4] it was -0.437 (inactive); in assay [5], 0.501 (inactive).
For `CO[C@@H]1COC(=O)CC=C[C@H](C)[C@H](OC)COC(=O)[C@H](C)NC(=O)CC=C[C@H]1C`, the composite z-score was -0.0631 in assay [1]; -0.369 in [6]; -0.133 in assay [7]; 1.57 in assay [8]; 0.63 in assay [9]; 2.09 in assay [10]. Besides, the z-score in [2] was -0.0558 (inactive); in assay [3], 0.938 (inactive); in assay [4], 0.159 (inactive); in assay [5], -0.463 (inactive).
As for `CC(C)[C@@H](OCc1ccccc1)[C@H](C)C=NOC[C@@H](O)COCc1ccco1`, the composite z-score in assay [1] was -0.304; in assay [6], -2.14; in assay [7], -0.32; in assay [8] it was -0.712; in [9] it was -0.491; in [10] it was -1.11. Also, the z-score in assay [2] was -0.33 (inactive); in assay [3], 0.117 (inactive); in [4], 1.99 (inactive); in assay [5] it was 0.109 (inactive).
As to `CCOC(=O)[C@H](CC(C)C)NC(=O)CCC1CC(OC(=O)NCc2ccc3c(c2)OCO3)CC2(CCCC(COC(=O)NCC3CCCCC3)O2)O1` (stereo not given in full), the composite z-score in [1] amounted to 0.222; in [6] it was 0.354; in [7] it was 0.0471; in assay [8], 0.0886; in [9] it was 0.392; in assay [10], 1.52. Also, the z-score in assay [2] was -1.86 (inactive); in assay [3] it was -0.0968 (inactive); in assay [4] it was -0.0732 (inactive); in [5] it was 0.389 (inactive).
On to `CC(CCN1CCCCc2nc(C)c(C)cc21)=NO[C@@H](C)c1cn([C@H](CO)Cc2ccccc2)nn1`, for which the composite z-score in [1] was -0.0648; in assay [6], 0.336; in [7], -0.016; in [8], 0.803; in [9], 0.728; in [10], 1.02. The z-score was -0.831 (inactive) in assay [2], 0.48 (inactive) in assay [3], 1.62 (inactive) in assay [4] and -0.0513 (inactive) in assay [5].
For `COc1ccc(O[C@@H]2[C@H](O)CO[C@H]2C=Cc2ccccc2)cc1`, the composite z-score was -0.0668 in assay [1]; -0.06 in assay [6]; -0.179 in assay [7]; -0.696 in assay [8]; -0.668 in assay [9]; 0.253 in assay [10]. The z-score is -0.617 (inactive) in [2], -1.74 (inactive) in [3], 0.284 (inactive) in [4] and -1.04 (inactive) in [5].
Take `Cc1cc2c(nc1C)CCCCN2CC(C)ON=C[C@@H](C)[C@H](OCc1ccccc1)C(C)C` (stereo not given in full): the composite z-score is -0.918 in [1]; -1.88 in [6]; -0.26 in assay [7]; -3.92 in [8]; -1.34 in assay [9]; -0.436 in assay [10]. In addition, the z-score was -4.86 (inactive) in [2], 0.207 (inactive) in assay [3], 2.44 (inactive) in assay [4] and 0.676 (inactive) in assay [5].
Turning to `CCOC(=O)C1=NO[C@]2(C=C(Br)C3(OCCCO3)[C@H]3O[C@H]32)C1`, the composite z-score in [1] was 0.0562; in assay [6] it was -0.468; in assay [7], -0.163; in assay [8], 0.748; in assay [9] it was 1.42; in assay [10] it was 0.0095. The z-score in assay [2] was 0.974 (inactive); in assay [3], 0.892 (inactive); in assay [4], -0.254 (inactive); in assay [5] it was 1.65 (inactive).
Consider `CC[C@@H](c1ccccc1)n1c(=O)n2n(c1=O)[C@H]1[C@H](O)[C@@H]3O[C@@H]3C(=O)[C@H]1CC2`, for which the composite z-score in assay [1] is -0.0319; in [6], 0.092; in assay [7], -0.0762; in assay [8] it was 0.0045; in assay [9], -0.146; in assay [10] it was 0.678. In addition, the z-score in [2] was -3.57 (inactive); in assay [3], 0.206 (inactive); in [4], -1.02 (inactive); in assay [5], 2.92 (inactive).
As to `CON=CC[C@@H]1C=C[C@H](OC(C)=O)[C@@H](COC(C)=O)O1`, the composite z-score was 0.474 in assay [1]; -0.0091 in assay [6]; 0.102 in assay [7]; 0.611 in assay [8]; 0.592 in [9]; 0.783 in assay [10]. Moreover, the z-score was 0.544 (inactive) in assay [2], 0.667 (inactive) in assay [3], -0.403 (inactive) in assay [4] and 0.46 (inactive) in assay [5].
As to `COC(=O)C1=C(C)N(Cc2ccccc2)[C@]23O[C@](C(=O)OC)(C(=O)N2[C@@H]1c1ccccc1)C(C(=O)OC)=C3C(=O)OC`, the composite z-score in assay [1] is 0.256; in assay [6], 0.252; in [7] it was 0.095; in [8], 0.199; in [9], 0.454; in assay [10] it was 0.657. Besides, the z-score in assay [2] was -4.08 (inactive); in assay [3], -1.25 (inactive); in assay [4], 1.92 (inactive); in assay [5] it was -1.61 (inactive).
In the case of `COC(=O)CC=C[C@@H](C)[C@@H](C=NOC[C@H]1O[C@H](c2ccccc2)C=C[C@@H]1Oc1ccc(OC)cc1)NS(=O)(=O)c1ccc(C)cc1`, the composite z-score is -0.308 in [1]; -0.184 in assay [6]; -0.23 in [7]; -1.46 in assay [8]; 0.339 in [9]; -0.863 in assay [10]. For the same compound, the z-score in [2] is -0.588 (inactive); in assay [3], -0.00695 (inactive); in assay [4] it was 3.13 (inactive); in [5], 0.519 (inactive).
For the compound `O=C1[C@H]2[C@H]3[C@H](O)[C@H](O)CC(=NOCc4ccccc4)[C@@H]3CC[C@H]2C(=O)N1c1ccc(F)cc1F`, the composite z-score in [1] was -0.0167; in assay [6], 0.0494; in assay [7] it was -0.104; in assay [8] it was -0.111; in [9] it was -0.153; in [10], 0.068. Besides, the z-score in assay [2] was -1.69 (inactive); in assay [3], -1 (inactive); in assay [4], -0.469 (inactive); in [5], -0.445 (inactive).
